Test results: PubChem BioAssay (NCI)
The panel holds about 83,000 compounds, 20% with a hit somewhere; the sample as a whole holds those more often.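 Growth was measured after 48 h exposure to one concentration of compound in 96-well plates. Values under 10 count as active.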 Activity calls are given as the source filed them.

Test system: A549/ATCC NSCLC
Assay: NCI-60 one-dose screen, 48 h (100 = growth as untreated, 0 = no growth, -100 = all killed)
Details: 10 µM

Row | Structure (SMILES) | growth
1 | O=c1[nH]c2ccc(Cl)cc2cc1CSc1ccc(Nc2nccc(-c3ccc(Cl)cc3)n2)cc1 | -41.8% (active)
2 | O=S(=O)(Nc1ncccn1)c1ccc(-n2c(-c3ccc(Br)cc3)nc(-c3ccccc3)c2-c2ccccc2)cc1 | 34.9% (inactive)
3 | Cc1ccc(C(=O)NNC(=O)CSc2nc3ccccc3c(=O)[nH]2)cc1 | 111% (inactive)
4 | CCCn1c(O)c(N=Nc2nc(-c3cc4ccccc4oc3=O)cs2)c2cc(Br)ccc21 | 110% (inactive)
5 | CN1CCN(c2ccc(Nc3nc(NCCNC(=O)c4ccc(C(F)(F)F)cc4)c4sccc4n3)cc2)CC1 | 28.1% (inactive)
6 | CN1CCN(c2ccc(C(=O)/C=C/c3cc(C(F)(F)F)ccc3Cl)cc2)CC1 | -78.1% (active)
7 | CCOc1ccc(/C=N/NC(=O)Cn2nc(Cc3ccccc3)c3onc(C)c3c2=O)cc1 | 11.6% (inactive)
8 | O=C(NO)c1ccc(-c2nc3ccc4[nH]ncc4c3c3c2CCCC3)cc1 | 6.83% (active)
9 | COc1ccc(-c2ccc(/C=N/NC(=O)c3[nH]c4ccc(Br)cc4c3-c3ccccc3)o2)cc1 | 42.5% (inactive)
10 | CCOC(=O)C1=C(N)N(c2ccc(C)cc2)C2=C(C(=O)CC(C)(C)C2)C1c1ccccc1OC (stereo not drawn) | 107% (inactive)
11 | N#C/C(=C\c1ccc(N(c2ccccc2)c2ccccc2)cc1)C(N)=O | 36.3% (inactive)
12 | NC1=NC(c2ccccc2Cl)N=C(Nc2nn[nH]n2)N1 (stereo not drawn) | 103% (inactive)
13 | O=C(N/N=C/c1ccc(-c2cccc([N+](=O)[O-])c2)o1)c1[nH]c2ccc(Br)cc2c1-c1ccccc1 | 0.801% (active)
